The structures appear in SMILES notation. “And” between values parts separate entries of the source, which are not always exact repeats. Identical values can stand only once. Records with an inconclusive call do not appear. The source made the active and inactive calls. Calls come from the whole dose curve; as a rule, active = well fitted activation curve with a large enough effect in the repeat runs; inconclusive = weak or mixed curves; inactive = no such curve, though single readings can be large or run the other way.
% is set by controls: 0 for no effect and ±100 for the full control effect; potency is the fitted concentration of half-maximal effect.

Chain of Nuclear receptor subfamily 1 group I member 2 (Rattus norvegicus) (Q9R1A7 whole entry, looked up): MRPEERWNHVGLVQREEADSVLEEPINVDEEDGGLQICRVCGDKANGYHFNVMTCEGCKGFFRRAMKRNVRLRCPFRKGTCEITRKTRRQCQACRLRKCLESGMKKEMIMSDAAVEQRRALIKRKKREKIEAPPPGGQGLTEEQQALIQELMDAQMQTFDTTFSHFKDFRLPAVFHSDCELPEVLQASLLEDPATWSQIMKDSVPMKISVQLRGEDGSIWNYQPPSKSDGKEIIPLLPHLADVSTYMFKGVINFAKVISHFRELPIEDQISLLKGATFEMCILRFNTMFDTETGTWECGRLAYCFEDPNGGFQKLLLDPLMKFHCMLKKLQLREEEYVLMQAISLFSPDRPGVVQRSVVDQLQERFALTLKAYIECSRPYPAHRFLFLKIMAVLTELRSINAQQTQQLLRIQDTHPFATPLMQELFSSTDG

For this test, the target named is Nuclear receptor subfamily 1 group I member 2 (Rattus norvegicus) (UniProt Q9R1A7). Put plainly: Rat pregnane X receptor (rPXR) activation by small molecules, qHTS assay (AID 1346983). Note: nearly all actives have a fitted effect of over 20% in size. Conditions: rPXR luciferase reporter cells, One-Glo luminescence, 24 h; max activation: stronger effect = higher value. The source says:
National Center for Advancing Translational Sciences [NCATS] NIH Chemical Genomics Center [NCGC] U.S. Environmental Protection Agency [EPA] National Institutes of Environmental Health Sciences [NIEHS] National Toxicology Program [NTP] Assay overview: The Pregnane X receptor (PXR), a ligand activated nuclear receptor plays a critical role in the regulation of genes involved in drug metabolism and transporters. PXR binds xenobiotics and when compounds interact with PXR produces enhanced expression of CYP3A genes. In humans PXR activation and CYP3A4 induction can be problematic due to their interactions with co-medicated drugs and decrease their efficacy or increase their own metabolism. However, there are known species-specific differences with regard to PXR activation that should be taken into account when animal PXR data are extrapolated to humans. A cell based rat PXR (rPXR) assay (developed by Puracyp, Inc., CA) was used to assess the activation of rPXR.
Assay Protocol Summary: rPXR cells were dispensed at 2,000 per well in 5uL of assay medium into white, solid-bottom 1536-well plates using a Multidrop Combi dispenser (Thermo Scientific). The assay plates were incubated at 37 C for 5hr before transferring 23 nL of test compounds dissolved in DMSO and positive control via Pintool station (Wako). The assay plates were incubated at 37 C for 24 hr. Then 5ul One-Glo assay reagent (Promega) was added to each plate by a Flying Reagent Dispenser (FRD, Aurora Discovery) and following 30 min incubation at room temperature, luciferase activity was quantified on a ViewLux plate reader (Perkin Elmer).
(In general: Quantitative high-throughput screening tests each substance at several concentrations.)
As for `C[C@H]1O[C@@H](n2cc(F)c(=O)[nH]c2=O)[C@H](O)[C@@H]1O`, the max activation was -1.26% (inactive).

For the compound `CC(C)CCCC(C)CCCC(C)CCCCC(C)CCCC(C)CCCC(C)C` (stereo not given), the max activation is -0.619% (inactive).

In the case of `CN(C)CCOC(c1ccc(Cl)cc1)c1ccccn1` (stereo not given), the max activation was -0.352% (inactive).

On to `NC(=O)c1ncn([C@@H]2O[C@H](CO)[C@@H](O)[C@H]2O)c1N`, for which the max activation was 0.984% (inactive).

As for `CCOC(=O)[C@H](CCc1ccccc1)N[C@@H](C)C(=O)N1CCC[C@H]1C(=O)O`, the max activation was -3.1% (inactive).

Consider `Cc1c(C)n(CCN(C)C)c2ccc(C(=O)OCCN(C)C)cc12`, for which the max activation was 6.74% (inactive).

Consider `C[N+](C)(C)CC[N+]1(C)Cc2c(Cl)c(Cl)c(Cl)c(Cl)c2C1`, for which the max activation is -3.39% (inactive).

Turning to `Nc1nc(F)nc2c1ncn2[C@@H]1O[C@H](CO)[C@@H](O)[C@@H]1O`, the max activation is -2.35% (inactive).

Regarding `CCN(CC)S(=O)(=O)c1ccc(C(=O)O)cc1`, the max activation was -1.28% (inactive).

For the compound `NCCNC(=O)c1ccc(Cl)cn1`, the max activation is -1.85% (inactive).

Turning to `O=C(O)CCNC(=O)c1ccc(N=Nc2ccc(O)c(C(=O)O)c2)cc1`, the max activation is -1.98% (inactive).

For `C=CCn1c(=O)n([C@@H]2O[C@H](CO)[C@@H](O)[C@H]2O)c2nc(N)[nH]c(=O)c21`, the max activation was -4.51% (inactive).

Regarding `NC(=O)c1ncn([C@@H]2O[C@H](CO)[C@@H](O)[C@H]2O)c1O`, the max activation was -0.429% (inactive).

In the case of `CN(C)CCn1nnnc1SCC1=C(C(=O)O)N2C(=O)[C@@H](NC(=O)Cc3csc(N)n3)[C@H]2SC1`, the max activation was 14.1% (inactive).

On to `CC1CCN(CCCC(=O)c2ccc(F)cc2)CC1`, for which the max activation was -4.88% (inactive).

Regarding `OCCN1C[C@H](O)[C@@H](O)[C@H](O)[C@H]1CO`, the max activation was -2.71% (inactive).

With `NC(=O)CCCCC1CCSS1` (stereo not given), the max activation was -4.58% (inactive).

Take `O=C1C(CCS(=O)c2ccccc2)C(=O)N(c2ccccc2)N1c1ccccc1` (stereo not given): the max activation is -2.19% (inactive).

With `Cc1ncc(CSSCc2cnc(C)c(O)c2CO)c(CO)c1O`, the max activation is -2.5% (inactive).

As for `Cc1cc(C)cc(OCC2CNC(=O)O2)c1` (stereo not given), the max activation was -2.51% (inactive).

Consider `CCn1cc(C(=O)O)c(=O)c2cc(F)c(N3CCN(C)CC3)cc21`, for which the max activation was -0.517% (inactive).

Turning to `c1cc(CN2CCCCC2)cc(OCCCNc2nc3ccccc3s2)c1`, the max activation was 2.06% (inactive).

On to `OCc1ccccn1`, for which the max activation was -1.13% (inactive).

Turning to `COc1cc(C(=O)N2CCOCC2)cc(OC)c1OC`, the max activation is -6.89% (inactive) and 0.152% (inactive).

On to `CCCCCCCCCCCCCCCCCCOCC(O)CO` (stereo not given), for which the max activation is 3.52% (inactive).

With `[O-][N+](=Nc1ccccc1)c1ccccc1`, the max activation is 13.9% (inactive).

As for `O=C(O)/C=C/c1ccc(Cn2ccnc2)cc1`, the max activation is -1.1% (inactive).

For `C=CCSCC1Nc2cc(Cl)c(S(N)(=O)=O)cc2S(=O)(=O)N1` (stereo not given), the max activation was 0.305% (inactive).

In the case of `Nc1cc(C(Cl)=C(Cl)Cl)c(S(N)(=O)=O)cc1S(N)(=O)=O`, the max activation was -3.29% (inactive).

In the case of `CC(C)[N+](C)(C)CC(O)COc1cccc2ccccc12` (stereo not given), the max activation was -2.92% (inactive).

`CCN(CC)C(=O)c1ccc(O)c(OC)c1`: the max activation is -5.72% (inactive).

On to `NC(CS)C(=O)O` (stereo not given), for which the max activation was -0.0152% (inactive).

In the case of `O=C(O)c1ccccc1-c1ccc(C(F)(F)F)cc1`, the max activation was -1.61% (inactive).

Turning to `Cc1onc(-c2ccccc2)c1-c1ccc(S(N)(=O)=O)cc1`, the max activation is -3.92% (inactive).

On to `O=C(O)c1ccc[n+]([O-])c1`, for which the max activation is -2.52% (inactive).

As to `CCC(C(=O)NC(N)=O)c1ccccc1` (stereo not given), the max activation is -2.91% (inactive).

Consider `CC(C)c1ccc2oc3nc(N)c(C(=O)O)cc3c(=O)c2c1`, for which the Potency is 4470 nM (active).

Consider `COC(=O)[C@H]1[C@H]2C[C@@H]3c4[nH]c5cc(OC)ccc5c4CCN3C[C@H]2C[C@@H](OC(=O)COc2ccc(OC)cc2)[C@@H]1OC`, for which the max activation is -1.88% (inactive).

`NS(=O)(=O)c1cc2c(cc1C(F)(F)F)NC(Cc1ccccc1)NS2(=O)=O` (stereo not given): the max activation is -1.57% (inactive).

For `CCCC(=O)O[C@]1(C(=O)CCl)[C@@H](C)C[C@H]2[C@@H]3CCC4=CC(=O)C=C[C@]4(C)[C@@]3(F)C(=O)C[C@@]21C`, the Potency is 1000 nM (active).

These data come from PubChem BioAssay (Tox21).
